Laboratory results taken from PubChem BioAssay.
“And” between values parts separate entries of the source, which are not always exact repeats. Identical values can stand only once. Inconclusive results are not listed. The source made the active and inactive calls.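 How the source made its calls, unless noted: active means normalized viability below 100% at a tested concentration; inactive means the rest.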

Key:
[1] = growth inhibition of DIPG glioma cells, dose response, cell-based, SU-DIPG-XIII, MIPE4.0, CellTiter-Glo, qHTS (AID 1347061; cut-off not given, nearly all actives have AC50 up to about 37 µM;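 further: cells exposed to compound for 48 hours before readout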); conditions: SU-DIPG-XIII viability, CellTiter-Glo ATP luminescence
[2] = growth inhibition of DIPG glioma cells, dose response, cell-based, JHH-DIPG-1, MIPE4.0, CellTiter-Glo, qHTS (AID 1347062; cut-off not given, nearly all actives have AC50 up to about 27 µM;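 on AC50: cells exposed to compound for two days before readout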); conditions: JHH-DIPG-1 viability, CellTiter-Glo ATP luminescence
[3] = growth inhibition of DIPG glioma cells, dose response, cell-based, SU-DIPG-IV, MIPE4.0, CellTiter-Glo, qHTS (AID 1347063; cut-off not given, nearly all actives have AC50 up to about 30 µM;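 further: compound exposure lasted 48 hours before the viability readout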); conditions: SU-DIPG-IV viability, CellTiter-Glo ATP luminescence
[4] = growth inhibition of DIPG glioma cells, dose response, cell-based, SU-DIPG-XIII, MIPE5.0, CellTiter-Glo, qHTS (AID 1347064; cut-off not given, nearly all actives have AC50 up to about 23 µM;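 on AC50: cells exposed to compound for 48 hours before the viability read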); conditions: SU-DIPG-XIII viability, CellTiter-Glo ATP luminescence
[5] = viability loss in pontine glioma line – cell-based, SU-DIPG-XXV, MIPE5.0, CellTiter-Glo, qHTS, dose response (AID 1347065; cut-off not given, nearly all actives have AC50 up to about 26 µM;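 further: cells exposed to compound for 48 hours before ATP readout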); conditions: CellTiter-Glo ATP luminescence
[6] = SU-DIPG-VI glioma cell viability, MIPE4.0 library, CellTiter-Glo luminescence, qHTS (AID 1347066; cut-off not given, nearly all actives have AC50 up to about 30 µM;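 further: cells exposed to compound for 48 hours before readout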); conditions: CellTiter-Glo ATP luminescence
[7] = JHH-DIPG-1 glioma cell viability, MIPE5.0 library, CellTiter-Glo luminescence, qHTS (AID 1347067; cut-off not given, nearly all actives have AC50 up to about 26 µM;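 further: cells exposed to compound for 48 hours before readout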); conditions: JHH-DIPG-1 glioma viability, CellTiter-Glo ATP luminescence
[8] = SU-DIPG-XXV glioma cell viability, MIPE5.0 library, qHTS (AID 1347068; cut-off not given, nearly all actives have IC50 up to about 30 µM;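 on IC50: cells exposed to compound for 48 hours before viability readout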)
[9] = sensitizers of A549 cells to miR-34 induction, primary screen, imaging, A549 dox-inducible miR-34, nuclei and caspase counts (AID 1347080;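 active means compounds whose cell count with miR-34 switched on is under 0.7 times the count with it off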); conditions: A549 miR-34 inducible, Hoechst nuclei count, 48 h
[10] = modifiers of HSF1 nuclear foci, imaging, Selleck Cancer Library (AID 1347162; in the data active means plate-normalised HSF1 focus index below about 0.46); conditions: human cells, at 10 µM; SSMD: measured here: HSF1 foci SSMD mean; cell count: measured here: cell number; plate-normalised HSF1 focus index: stronger effect = lower value
[11] = survival rescue of mitochondrial mutant cells in low glucose, primary screen, MELAS cybrids, Rieske KO mouse fibroblasts, CellTiter-Glo (AID 1508586;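 active means mean z-score across replicates of 1.96 or higher in either the MELAS or the Rieske mutant cell line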;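 further: z relative to plate mean and SD of compound and empty wells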)
[12] = ovarian cancer cell viability with rucaparib, profiling panel, oncology-focused library, rucaparib conditional (AID 1508598); conditions: patient-derived ovarian cancer cells, CellTiter-Glo viability, 144 h, stronger effect = lower value
[13] = kinase inhibitors against Plasmodium liver-stage infection, cell-based, known kinase inhibitor set, luminescence, hepatoma host viability (AID 624392; call rule not given here;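 further: infected cells incubated roughly two days before readout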); conditions: Plasmodium liver stage in hepatoma cells, luciferase luminescence, concentration not given here; liver cell % of control: measured here: host liver cell viability; parasite % of control: stronger effect = lower value
[14] = growth inhibition of DIPG glioma cells, dose response, cell-based, SU-DIPG-XVII, MIPE5.0, CellTiter-Glo, qHTS (AID 1347060; cut-off not given, nearly all actives have AC50 up to about 26 µM;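 on AC50: cells exposed to compound for 48 hours before viability readout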); conditions: SU-DIPG-XVII viability, CellTiter-Glo ATP luminescence
[15] = liver-stage malaria parasite growth inhibition, primary screen, cell-based, HepG2, luciferase luminescence, HepG2 viability (AID 624349; in the data active means parasite load remaining mostly below about 12%, no sharp cut-off; inactive means mostly above about 10%;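 further: 100% = mean of DMSO negative control wells on the same plate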); conditions: P. berghei liver stage in HepG2, luciferase luminescence, concentration not given here; parasite load remaining: stronger effect = lower value; viability: measured here: HepG2 viability without parasites
[16] = tested on: Hepatitis C virus NS3 helicase; experiment: HCV NS3 helicase inhibitors, primary screen, biochemical, fluorescence polarization, LOPAC1280 library (AID 687035; in the data active means inhibition above about 37%); conditions: Purified HCV NS3 helicase, Cy5-dT15 ssDNA binding fluorescence polarization; stronger effect = higher value; concentration not given here
[17] = Cy5 fluorescence quenching or enhancement artefacts, artefact control for HCV NS3 helicase inhibitor project, biochemical, LOPAC1280 (AID 687037; call rule not given here); conditions: Cy5-DNA-NS3h complex fluorescence interference counterscreen
[18] = phospholipid biosynthesis inhibitors in animal cells, primary screen, cell-based, LOPAC library, screen 4 (AID 1347384; call rule not given here); conditions: phospholipid biosynthesis inhibition screen, at 10 µM
[19] = viability rescue of complex I mutant cybrids, primary screen, cell-based, galactose medium, ATP luminescence (AID 1645843;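 active means z-score of at least 1.8 in each of two replicates, scored against plate mean and spread of sample wells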;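 further: positive z means more ATP and so rescue of galactose-driven cybrid death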); conditions: complex I mutant cybrid cells, 72 h, stronger effect = higher value
[20] = stronger effect = lower value, cell number ratio, induced over uninduced
[21] = measured here: relative caspase fold change +Dox/-Dox
[22] = measured here: total cells with miR-34 induction, stronger effect = lower value
[23] = measured here: total cells without miR-34 induction
[24] = MELAS cybrid survival, CellTiter-Glo 48 h, stronger effect = higher value
[25] = Rieske KO mouse fibroblast survival, CellTiter-Glo 72 h
[26] = at 0.000305 µM, OCI-C5x cells, with rucaparib 10 µM, 100% = cells with rucaparib alone
[27] = at 0.000305 µM, OCI-C5x cells, without rucaparib
[28] = at 0.000305 µM, OCI-P5x cells, with rucaparib 20 µM, 100% = cells with rucaparib alone
[29] = at 0.000305 µM, OCI-P5x cells, without rucaparib
[30] = at 0.00122 µM, OCI-C5x cells, with rucaparib 10 µM, 100% = cells with rucaparib alone
[31] = at 0.00122 µM, OCI-C5x cells, without rucaparib
[32] = at 0.00122 µM, OCI-P5x cells, with rucaparib 20 µM, 100% = cells with rucaparib alone
[33] = at 0.00122 µM, OCI-P5x cells, without rucaparib
[34] = at 0.00488 µM, OCI-C5x cells, with rucaparib 10 µM, 100% = cells with rucaparib alone
[35] = at 0.00488 µM, OCI-C5x cells, without rucaparib
[36] = at 0.00488 µM, OCI-P5x cells, with rucaparib 20 µM, 100% = cells with rucaparib alone
[37] = at 0.00488 µM, OCI-P5x cells, without rucaparib
[38] = at 0.0195 µM, OCI-C5x cells, with rucaparib 10 µM, 100% = cells with rucaparib alone
[39] = at 0.0195 µM, OCI-C5x cells, without rucaparib
[40] = at 0.0195 µM, OCI-P5x cells, with rucaparib 20 µM, 100% = cells with rucaparib alone
[41] = at 0.0195 µM, OCI-P5x cells, without rucaparib
[42] = at 0.0781 µM, OCI-C5x cells, with rucaparib 10 µM, 100% = cells with rucaparib alone
[43] = at 0.0781 µM, OCI-C5x cells, without rucaparib
[44] = at 0.0781 µM, OCI-P5x cells, with rucaparib 20 µM, 100% = cells with rucaparib alone
[45] = at 0.0781 µM, OCI-P5x cells, without rucaparib
[46] = at 0.313 µM, OCI-C5x cells, with rucaparib 10 µM, 100% = cells with rucaparib alone
[47] = at 0.313 µM, OCI-C5x cells, without rucaparib
[48] = at 0.313 µM, OCI-P5x cells, with rucaparib 20 µM, 100% = cells with rucaparib alone
[49] = at 0.313 µM, OCI-P5x cells, without rucaparib
[50] = at 1.25 µM, OCI-C5x cells, with rucaparib 10 µM, 100% = cells with rucaparib alone
[51] = at 1.25 µM, OCI-C5x cells, without rucaparib
[52] = at 1.25 µM, OCI-P5x cells, with rucaparib 20 µM, 100% = cells with rucaparib alone
[53] = at 1.25 µM, OCI-P5x cells, without rucaparib
[54] = at 5 µM, OCI-C5x cells, with rucaparib 10 µM, 100% = cells with rucaparib alone
[55] = at 5 µM, OCI-C5x cells, without rucaparib
[56] = at 5 µM, OCI-P5x cells, with rucaparib 20 µM, 100% = cells with rucaparib alone
[57] = at 5 µM, OCI-P5x cells, without rucaparib

CC(C)n1nc(-c2ccc3oc(N)nc3c2)c2c(N)ncnc21
0.57: SSMD [10]
-2.58: z-score [11, 25]
2980: cell count [9, 22]
active: AC50 [1] 9.35 µM | AC50 [2] 8.33 µM | AC50 [3] 3.72 µM | AC50 [4] 1.18 µM | AC50 [5] 0.0661 µM | AC50 [6] 18.7 µM | AC50 [7] 1.18 µM | IC50 [8] 4.17 µM | z-score [11, 24] 2.73 | viability [12, 28] 96.2% | viability [12, 29] 92.8% | viability [12, 32] 92.7% | viability [12, 33] 90.7% | viability [12, 36] 80.8% | viability [12, 37] 79.2% | viability [12, 38] 87.5% | viability [12, 39] 88.1% | viability [12, 40] 56.8% | viability [12, 41] 52.8% | viability [12, 42] 70.4% | viability [12, 43] 62.2% | viability [12, 44] 43.5% | viability [12, 45] 37.2% | viability [12, 46] 61.9% | viability [12, 47] 55.6% | viability [12, 48] 36.9% | viability [12, 49] 26.5% | viability [12, 50] 51.8% | viability [12, 51] 47.4% | viability [12, 52] 29% | viability [12, 53] 22.9% | viability [12, 54] 39% | viability [12, 55] 31.9% | viability [12, 56] 19.5% | viability [12, 57] 15.8%
inactive: fold change [9, 20] 0.877 | plate-normalised HSF1 focus index [10] 1.03 | viability [12, 26] 109% | viability [12, 27] 109% | viability [12, 30] 113% | viability [12, 31] 121% | viability [12, 34] 100% | viability [12, 35] 123%
6620: cell count [10]
3400: cell count [9, 23]
0.45: fold change [9, 21]

O=C(CO)N1CCC(c2[nH]nc(-c3ccc(Cl)cc3)c2-c2ccncn2)CC1
88.6% and 86.6% and 97.2%: liver cell % of control [13]
inactive: parasite % of control [13] 11.9% and 26% and 30.9% | outcome [1] | outcome [2] | outcome [3] | outcome [4] | outcome [5] | outcome [6] | outcome [8]

CCN(c1cc(-c2ccc(CN3CCOCC3)cc2)cc(C(=O)NCc2c(C)cc(C)[nH]c2=O)c1C)C1CCOCC1
0.487: fold change [9, 21]
8360: cell count [9, 23]
-0.95: z-score [11, 25]
7910: cell count [9, 22]
inactive: outcome [14] | outcome [8] | fold change [9, 20] 0.946 | z-score [11, 24] -0.348

O=C(CC12CC3CC(CC(C3)C1)C2)Nc1cccc2nc(NCCNCCO)ccc12
inactive: outcome [4]
active: AC50 [1] 14.8 µM | AC50 [2] 20.9 µM | AC50 [3] 10.5 µM

Cc1cc2c(F)c(Oc3ncnn4cc(OC[C@@H](C)O)c(C)c34)ccc2[nH]1
inactive: viability [12, 26] 117% | viability [12, 27] 131% | viability [12, 28] 112% | viability [12, 29] 105% | viability [12, 30] 131% | viability [12, 31] 128% | viability [12, 32] 112% | viability [12, 33] 109% | viability [12, 34] 125% | viability [12, 35] 126% | viability [12, 36] 108% | viability [12, 38] 111% | viability [12, 39] 124% | viability [12, 40] 110% | viability [12, 41] 102% | viability [12, 42] 123% | viability [12, 43] 141% | viability [12, 45] 108% | viability [12, 46] 122% | viability [12, 47] 129% | viability [12, 48] 113% | viability [12, 49] 106% | viability [12, 50] 117% | viability [12, 51] 135% | viability [12, 52] 109% | viability [12, 53] 102% | viability [12, 54] 122% | viability [12, 55] 139% | viability [12, 56] 109%
active: AC50 [14] 14.8 µM | IC50 [8] 14.8 µM | viability [12, 37] 99.9% | viability [12, 44] 99% | viability [12, 57] 97.4%

c1cc(-c2cnn3cc(-c4ccc(OCCN5CCCCC5)cc4)cnc23)ccn1
inactive: parasite load remaining [15] 40.1%
103%: viability [15]
active: AC50 [1] 23.5 µM | AC50 [2] 10.5 µM | AC50 [3] 10.5 µM | AC50 [4] 13.2 µM | AC50 [5] 11.8 µM | AC50 [6] 23.5 µM | AC50 [7] 14.8 µM | IC50 [8] 11.8 µM

O=C1c2c(O)cc(O)cc2O[C@H](c2cc(O)c(O)c(O)c2)[C@H]1O
inactive: outcome [1] | outcome [2] | outcome [3]

CCN(CC)CCn1c(=O)c(Cc2ccc(OC)cc2)nc2ccccc21
9170: cell count [9, 23]
9100: cell count [9, 22]
inactive: inhibition [16] 0% | fluorescence ratio (interference) [17] 1 | outcome [1] | outcome [2] | outcome [3] | outcome [4] | outcome [5] | outcome [6] | outcome [7] | outcome [8] | fold change [9, 20] 0.991 | outcome [18] | z-score [19] -0.075
1.5: fold change [9, 21]

Cc1cc(OCCCc2c(C(=O)O)n(Cc3cccnc3)c3c(-c4c(COc5ccc(N6CCN([S+](C)(=O)[O-])CC6)cc5)nn(C)c4C)cccc23)cc(C)c1Cl
active: AC50 [3] 20.9 µM
inactive: outcome [1] | outcome [2]

O=S(=O)(N=Cc1c(O)ccc2ccccc12)c1cccs1
active: AC50 [3] 9.35 µM
inactive: outcome [1] | outcome [2]

CN(C)C1CCN(C(=O)c2ccc(NC(=O)Nc3nc(N4CCOCC4)nc(N4CCOCC4)n3)cc2)CC1
active: AC50 [1] 0.833 µM | AC50 [2] 0.166 µM | AC50 [3] 0.0469 µM | AC50 [4] 0.525 µM | AC50 [5] 0.295 µM | AC50 [6] 0.264 µM | AC50 [7] 0.525 µM | IC50 [8] 0.934 µM
